Pf growth 48h – P. falciparum growth inhibition at 48 hours (one generation). P. falciparum luciferase growth in erythrocytes, 48 h. 310,000 tested, 5.9% active. AID 504832. Potency, µM (highest dose often 28.7 µM), for the others: at the highest dose activity change, negative = inhibition, most hits filed as inhibitors; also: % is scaled to controls: 0 for no effect and ±100 for the full control effect
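Here the parasites carry a stable luciferase gene and grow inside erythrocytes in Albumax-based RPMI medium with compound for one erythrocytic cycle. Activity is scored as loss of luminescent signal.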
VACV mCherry inh – vaccinia inhibition (mCherry reporter). Vaccinia virus mCherry reporter infection, fluorescence. Potency, µM (series often up to 36.5 µM), for inactives: at the highest dose activity change, negative = inhibition, hits mostly inhibitors. 310,000 tested, 0.63% active. AID 720579; calls by dose curve; tested in A549 cells; also: % is scaled to controls: 0 for no effect and ±100 for the full control effect; nearly all actives have a fitted effect of over 35% in size
Vaccinia Venus – vaccinia inhibition (Venus reporter). Vaccinia virus Venus reporter expression, fluorescence. Potency, µM (highest dose often 36.5 µM), without a hit: top-dose activity change, negative = inhibition, most hits filed as inhibitors. 330,000 tested, 0.46% active; calls by dose curve; tested in A549 cells; also: % is scaled to controls: 0 for no effect and ±100 for the full control effect; nearly all actives have a fitted effect of over 30% in size
Pf growth 96h – inhibits malaria parasite growth, 96 h. 320,000 tested, 6.9% active. P. falciparum luciferase reporter growth, 96 h. Potency, µM (doses to about 28.7 µM), for the others: at the highest dose activity change, negative = inhibition, hits mostly inhibitors; also: % is scaled to controls: 0 for no effect and ±100 for the full control effect
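96 h incubation, 37 C, 5% CO2, of luciferase-reporter P. falciparum-infected RBCs (2% hematocrit, 0.05% parasitemia final) with test compounds; endpoint luminescence.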
HCV inh – blocks hepatitis C virus; Potency, µM (top dose mostly 41.8 µM), for the others: top-dose activity change, negative = inhibition, hits mostly inhibitors; Huh7.5.1 HCVcc-Cre infection, luciferase reporter, 44 h; 340,000 tested, 3.4% active; also: % is scaled to controls: 0 for no effect and ±100 for the full control effect
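Seed cells (1,000/well) for 4 h; treat with compound and infect with HCVcc-Cre, moi about 0.5. Incubate 44 h, then detect luciferase activity.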
NS1 function inh – influenza NS1 inhibition | Potency, µM (doses to about 46.1 µM), inactives show at the highest dose activity, positive = more growth | 270,000 tested, 0.4% active; calls by dose curve; also: actives are rising curves; nearly all actives have a fitted effect of over 50% in size
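Compounds were scored for reversing the slow growth caused by influenza A NS1 in S. cerevisiae, measured by optical density at 600 nm. Assay medium contained 2% galactose at pH 6.0; NS1-free yeast of the same strain were the positive control.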
The depositor's hits bear a star. In the library only some 11% were active in any assay of this set; here they are far more common. Unless noted, calls follow the shape of the dose curve; as a rule, active = well fitted inhibition curve with a large enough effect; inconclusive = small, poorly fitted or top-dose-only effect, or another doubt; inactive = no such curve, though single readings can be large or run the other way. Potency is read from the fitted curve at half-maximal effect.

Screening Cn1c(CCNC(=O)c2cccs2)nnc1SCC(=O)Nc1nc(-c2ccccc2)cs1 returned Pf growth 48h 7.38µM*, VACV mCherry inh -16.9%, Vaccinia Venus -14.6%, Pf growth 96h 14.4%, HCV inh 7.1% and NS1 function inh -6.9%.
COc1ccc(-c2cc(=O)oc3cc(OC(C)C(=O)NC4CC4)ccc23)cc1 (stereo not given) was read as Pf growth 48h inconclusive, VACV mCherry inh -1.1%, Vaccinia Venus -5.2%, Pf growth 96h 2.94µM*, HCV inh 9.6% and NS1 function inh -2.0%.
Screening Cc1ccc(-c2noc(CCC(=O)NCCCN3CCN(c4ccc(F)cc4)CC3)n2)cc1 returned Pf growth 48h inconclusive, Vaccinia Venus -14.6%, Pf growth 96h 123.1%, HCV inh inconclusive and NS1 function inh -3.7%.
Screening COc1ccc(C(O)c2nc3ccccc3n2C)cc1OC (stereo not given) returned Pf growth 48h 10.5%, VACV mCherry inh inconclusive, Vaccinia Venus -26.1%, Pf growth 96h 2.2%, HCV inh 2.82µM* and NS1 function inh -2.2%.
Cc1ccccc1Nc1c(-c2ccc(N3CCOCC3)cc2)nc2ccccn12 was read as VACV mCherry inh -0.8% and Vaccinia Venus -7.9%.
`CCOC(=O)c1ccc(NC(=O)CSc2nnc(-c3cccs3)n2CC)cc1` gave Pf growth 48h inconclusive, HCV inh inconclusive and NS1 function inh -8.1%.
Screening O=C(Cn1c(NCCO)nc2ccccc21)c1ccccc1 returned Pf growth 48h 11.1%, Pf growth 96h 9.28µM*, HCV inh 15.8% and NS1 function inh 4.4%.
Screening CCN1C(=O)[C@H]2[C@@H](c3ccc(-c4ccccc4)cc3)N[C@@](C)(C(=O)OC)[C@H]2C1=O returned Pf growth 48h 9.28µM*, VACV mCherry inh inactive, Vaccinia Venus -2.9%, Pf growth 96h inconclusive and HCV inh 16.7%.
CCN(CC(=O)Nc1ccccc1OC)C(=O)CN1C(=O)NC2(CCCC2)C1=O was read as Pf growth 48h -8.2%, VACV mCherry inh -19.4%, Vaccinia Venus -3.9%, Pf growth 96h -8.0% and HCV inh 11.4%.
`COCCn1c(SCc2ccc(F)cc2)nc2c1c(=O)[nH]c(=O)n2C` gave Pf growth 48h -13.2%, Pf growth 96h 13.1µM*, HCV inh 8.6% and NS1 function inh 16.9%.
Screening COc1cc(OC)cc(C(=O)N=c2sc3ccccc3n2C)c1 returned Pf growth 48h 350.7%, Pf growth 96h 142.7% and HCV inh -21.8%.
CCc1ccc(-c2csc3ncn(CC)c(=O)c23)cc1 was read as Pf growth 48h 1.2%, VACV mCherry inh inactive, Vaccinia Venus -21.3%, Pf growth 96h -2.6%, HCV inh 7.4% and NS1 function inh -9.6%.
`COc1ccccc1NC(=O)CN1C(=O)C(C)(C)c2ccccc21` gave VACV mCherry inh -10.6% and Vaccinia Venus 3.3%.
For COc1ccc(OC)c(S(=O)(=O)N2CCCCC2C(=O)N2CCN(c3ccccn3)CC2)c1 (stereo not given) the results were Pf growth 48h 11.7µM*, VACV mCherry inh 16.2%, Vaccinia Venus -12.0%, Pf growth 96h 24.8%, HCV inh 5.1% and NS1 function inh -5.3%.
For Cc1ccc(C(=O)NCc2ccncc2)cc1S(=O)(=O)Nc1cccc(C)c1C the results were Pf growth 48h -23.7%, Pf growth 96h -15.4%, HCV inh inconclusive and NS1 function inh -6.8%.
Screening CC(=O)Nc1cccc(C(=O)NN2C(=O)NC3(CCC(C)CC3)C2=O)c1 (stereo not given) returned VACV mCherry inh inactive and Vaccinia Venus 0.3%.
For COc1ccc(NC(=O)COc2ccccc2C(=O)NCC(c2ccccc2)N(C)C)cc1Cl (stereo not given) the results were Pf growth 48h inconclusive, VACV mCherry inh -15.8%, Vaccinia Venus -14.2%, Pf growth 96h 13.1µM*, HCV inh inconclusive and NS1 function inh -2.5%.
CCOc1cc(/C=N/N=C(/N)c2nonc2N)cc(Br)c1OCc1ccc(Cl)cc1 was read as Pf growth 48h inconclusive, HCV inh inconclusive and NS1 function inh -1.5%.
For CCCCCSc1nc2c(c(=O)[nH]c(=O)n2C)n1C(C)C the results were Pf growth 48h inconclusive, VACV mCherry inh -20.6%, Vaccinia Venus inconclusive, Pf growth 96h 11.7µM*, HCV inh -1.1% and NS1 function inh -13.7%.
Screening CCC(C)N1CCC(Oc2ccc(C(=O)NCc3ccccn3)cc2)CC1 (stereo not given) returned Pf growth 48h -9.5%, VACV mCherry inh -11.5%, Vaccinia Venus -17.4%, Pf growth 96h 10.4µM*, HCV inh 1.0% and NS1 function inh 15.6%.
For CC1CCCN(C(=O)CCCC(=O)N2CCCC(C)C2)C1 (stereo not given) the results were Pf growth 48h 0.9%, Pf growth 96h -15.9%, HCV inh 25.1% and NS1 function inh 11.8%.
COc1cnc(-c2ccccn2)nc1Oc1ccc(Cl)cc1 was read as Pf growth 48h 0.37µM*, Pf growth 96h 5.22µM*, HCV inh inconclusive and NS1 function inh -52.0%.
`Oc1ccc(Nc2nc(-c3ccccc3)nc3ccccc23)cc1` gave Pf growth 48h -4.8%, VACV mCherry inh inconclusive, Vaccinia Venus inconclusive, Pf growth 96h -65.7%, HCV inh 10µM* and NS1 function inh 1.1%.
For Cc1ccc(S(=O)(=O)N(C)c2nc3ccccc3[nH]c2=S)cc1 the results were Pf growth 48h 5.1%, VACV mCherry inh inactive, Vaccinia Venus -8.2%, Pf growth 96h 1.3%, HCV inh -2.8% and NS1 function inh 4.2%.
Screening COC(=O)[C@@H]1[C@@H]2C[C@H]3c4[nH]c5cc(OC)ccc5c4CCN3C[C@@H]2C[C@H](OC(=O)/C=C\c2cc(OC)c(OC)c(OC)c2)[C@H]1OC returned Pf growth 48h 5.1µM* and Pf growth 96h inconclusive.
Screening Cn1c2c(c(=O)n(C)c1=O)C(c1cc3c(cc1Br)OCO3)CC(=O)N2 (stereo not given) returned Pf growth 48h 21.3%, VACV mCherry inh inactive, Vaccinia Venus -0.1%, Pf growth 96h 9.28µM*, HCV inh 13.6% and NS1 function inh -9.3%.
For CCCN1C(=O)/C(=C/c2ccc(C)o2)SC1=Nc1ccc(OCC)cc1 the results were Pf growth 48h inconclusive, Vaccinia Venus 0.3%, Pf growth 96h -18.1%, HCV inh 7.1% and NS1 function inh 4.4%.
Screening O=C(CN1C(=O)S/C(=C\c2ccccc2)C1=O)NNC(=O)c1ccccc1O returned Pf growth 48h 6.4%, VACV mCherry inh -10.0%, Vaccinia Venus -3.7%, Pf growth 96h 13.3%, HCV inh 0.4% and NS1 function inh 9.6%.
